Laboratory results reported in PubChem BioAssay AID1159580 (chemical genetic matrix, 2015).
Several values for one entry are separate records, joined by “and”; a condition that tells them apart may be missing. Equal entries are not always repeated. Screen size: about 5,500 compounds; about 2,000 (36%) were called active. Not shown: some 18% with an inconclusive outcome. No stated cut-off is given here; in the data, active means normalized growth mostly below about 0.91 (no sharp cut-off); inconclusive means no clear call, values can overlap the other calls; inactive means mostly above about 0.92. The list shows a part of the results.

Assay: chemical genetic growth profiling, strain panel (AID 1159580);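 further: tested at 20 µM; growth read once vehicle control cultures reached saturation at 30 °C; 1 = growth at the plate median or of vehicle wells; lower values mean less growth of the strain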
Conditions: S. cerevisiae deletion strains, growth OD

Measured: normalized growth

COc1cc(O)cc(OC)c1OC
inactive: locus YAL013W, strain DEP1, active compounds read low 1.05 | locus YAL021C, strain ccr4, active compounds read low 0.982 | locus YAL026C, strain drs2, active compounds read low 0.974 | locus YAL030W, strain snc1, active compounds read low 0.977 | locus YBL061C, strain skt5, active compounds read low 0.98 | locus YBR009C, strain hhf1, active compounds read low 0.964 | locus YBR021W, strain FUR4, active compounds read low 1.01 | locus YBR023C, strain chs3, active compounds read low 0.999 | locus YBR171W, strain sec66, active compounds read low 0.978 | locus YBR229C, strain ROT2, active compounds read low 1.01 | locus YBR231C, strain swc5, active compounds read low 0.992 | locus YBR279W, strain paf1, active compounds read low 0.992 | locus YCL011C, strain gbp2, active compounds read low 0.969 | locus YCL016C, strain dcc1, active compounds read low 0.997 | locus YCL029C, strain bik1, active compounds read low 1.01 | locus YCL061C, strain MRC1, active compounds read low 0.986 | locus YCL069W, strain vba3, active compounds read low 0.978 | locus YCR088W, strain abp1, active compounds read low 0.987 | locus YDL005C, strain med2, active compounds read low 0.967 | locus YDL035C, strain GPR1, active compounds read low 1.05 | locus YDL040C, strain nat1, active compounds read low 0.989 | locus YDL074C, strain BRE1, active compounds read low 1.04 | locus YDL101C, strain DUN1, active compounds read low 1.02 | locus YDL134C, strain PPH21, active compounds read low 1.01 | locus YDL185W, strain tfp1, active compounds read low 1 | locus YDL192W, strain arf1, active compounds read low 1.03 | locus YDR001C, strain nth1, active compounds read low 0.972 | locus YDR069C, strain doa4, active compounds read low 0.962 | locus YDR101C, strain arx1, active compounds read low 1 | locus YDR137W, strain rgp1, active compounds read low 0.998 | locus YDR159W, strain sac3, active compounds read low 0.925 | locus YDR162C, strain NBP2, active compounds read low 1.06 | locus YDR195W, strain ref2 0.918 | locus YDR297W, strain sur2, active compounds read low 0.986 | locus YDR318W, strain mcm21, active compounds read low 1.01 | locus YDR334W, strain swr1, active compounds read low 0.975 | locus YDR335W, strain msn5, active compounds read low 0.991 | locus YDR388W, active compounds read low 1.01 | locus YDR392W, strain spt3, active compounds read low 0.942 | locus YDR502C, strain sam2, active compounds read low 0.999 | locus YEL003W, strain gim4, active compounds read low 0.987 | locus YEL037C, strain rad23, active compounds read low 0.988 | locus YEL061C, strain CIN8 (second series), active compounds read low 0.961 | locus YEL061C, strain CIN8, active compounds read low 1.02 | locus YER015W, strain faa2, active compounds read low 1 | locus YER016W, strain bim1, active compounds read low 0.995 | locus YER110C, active compounds read low 1 | locus YER111C, strain swi4, active compounds read low 0.967 | locus YER155C, strain BEM2 (second series), active compounds read low 0.97 | locus YER155C, strain BEM2, active compounds read low 1.02 | locus YER167W, strain BCK2, active compounds read low 1.02 | locus YFR010W, strain ubp6, active compounds read low 0.962 | locus YGL078C, strain dbp3, active compounds read low 1.01 | locus YGL086W, strain mad1, active compounds read low 1.01 | locus YGL167C, strain pmr1, active compounds read low 0.954 | locus YGL173C, strain kem1, active compounds read low 0.99 | locus YGL227W, strain vid30, active compounds read low 0.97 | locus YGL240W, strain doc1, active compounds read low 0.945 | locus YGL248W, strain PDE1, active compounds read low 1.04 | locus YGL253W, strain hxk2, active compounds read low 0.995 | locus YGR135W, strain pre9, active compounds read low 1.01 | locus YGR252W, strain gcn5, active compounds read low 1.03 | locus YHR013C, strain ard1, active compounds read low 0.923 | locus YHR027C, strain rpn1, active compounds read low 0.993 | locus YHR030C, strain SLT2, active compounds read low 1.02 and 0.996 | locus YHR079C, strain IRE1 (second series), active compounds read low 0.995 | locus YHR079C, strain IRE1, active compounds read low 0.983 | locus YHR094C, strain hxt1, active compounds read low 0.992 | locus YHR129C, strain ARP1, active compounds read low 1.02 | locus YHR142W, strain chs7, active compounds read low 1.01 | locus YHR200W, strain rpn10, active compounds read low 1.01 | locus YIL066C, strain RNR3, active compounds read low 1.03 | locus YIL073C, strain SPO22, active compounds read low 1.06 | locus YIL125W, strain kgd1, active compounds read low 1.01 | locus YIR030C, strain dcg1, active compounds read low 1 | locus YJL092W, strain hpr5, active compounds read low 0.982 | locus YJL095W, strain BCK1 (second series), active compounds read low 0.996 | locus YJL095W, strain BCK1, active compounds read low 1.05 and 0.999 | locus YJL115W, strain asf1, active compounds read low 0.992 | locus YJL129C, strain trk1, active compounds read low 0.97 | locus YJL134W, strain LCB3, active compounds read low 1.03 | locus YJL154C, strain vps35, active compounds read low 0.983 | locus YJL164C, strain tpk1, active compounds read low 0.971 | locus YJL166W, strain qcr8, active compounds read low 0.993 | locus YJL168C, strain set2, active compounds read low 1.01 | locus YJL187C, strain SWE1 (second series), active compounds read low 1.03 | locus YJL187C, strain SWE1, active compounds read low 0.977 | locus YJR043C, strain POL32, active compounds read low 1.05 | locus YJR066W, strain TOR1, active compounds read low 0.905 | locus YKL009W, strain mrt4, active compounds read low 1.05 | locus YKL068W, active compounds read low 1.01 | locus YKL085W, strain MDH1 (second series), active compounds read low 1.02 | locus YKL085W, strain MDH1, active compounds read low 1.02 | locus YKL160W, strain elf1, active compounds read low 1 | locus YKR001C, strain vps1, active compounds read low 1.01 | locus YKR026C, strain gcn3, active compounds read low 0.945 | locus YKR091W, strain srl3, active compounds read low 0.968 | locus YLL001W, strain dnm1, active compounds read low 0.994 | locus YLL026W, active compounds read low 0.998 | locus YLL041C, strain sdh2, active compounds read low 1 | locus YLR027C, strain aat2, active compounds read low 0.986 | locus YLR039C, strain RIC1, active compounds read low 1.11 | locus YLR058C, strain SHM2, active compounds read low 1.03 | locus YLR102C, strain apc9, active compounds read low 0.99 | locus YLR113W, strain HOG1, active compounds read low 1.04 | locus YLR221C, strain rsa3, active compounds read low 0.97 | locus YLR258W, strain gsy2, active compounds read low 0.996 | locus YLR262C, strain YPT6 (second series), active compounds read low 0.992 | locus YLR262C, strain YPT6, active compounds read low 1.15 | locus YLR268W, strain sec22, active compounds read low 1.03 | locus YLR320W, strain mms22, active compounds read low 0.984 | locus YLR342W, strain FKS1 (second series), active compounds read low 1.04 | locus YLR342W, strain FKS1, active compounds read low 0.957 | locus YLR357W, strain rsc2, active compounds read low 0.948 | locus YLR370C, strain arc18, active compounds read low 0.955 | locus YLR371W, strain rom2, active compounds read low 1 | locus YLR384C, strain iki3, active compounds read low 0.937 | locus YLR418C, strain cdc73, active compounds read low 1.01 | locus YML016C, strain PPZ1, active compounds read low 1.02 | locus YML032C, strain rad52, active compounds read low 1.01 | locus YML120C, strain ndi1, active compounds read low 0.97 | locus YML124C, strain tub3, active compounds read low 1.01 | locus YMR058W, strain fet3, active compounds read low 0.97 | locus YMR078C, strain ctf18, active compounds read low 1 | locus YMR125W, strain sto1, active compounds read low 0.984 | locus YMR129W, active compounds read low 0.962 | locus YMR205C, strain PFK2, active compounds read low 0.95 | locus YMR223W, strain ubp8, active compounds read low 0.993 | locus YMR231W, strain pep5, active compounds read low 0.994 | locus YMR307W, strain GAS1, active compounds read low 1.08 | locus YNL067W, strain RPL9B, active compounds read low 1.03 | locus YNL071W, strain lat1, active compounds read low 0.994 | locus YNL128W, strain TEP1, active compounds read low 1.07 | locus YNL153C, strain GIM3, active compounds read low 1.01 | locus YNL183C, strain NPR1, active compounds read low 0.928 | locus YNL209W, strain ssb2, active compounds read low 0.983 | locus YNL233W, strain BNI4, active compounds read low 1.03 | locus YNL248C, strain rpa49, active compounds read low 1 | locus YNL250W, strain rad50, active compounds read low 1.03 | locus YNL271C, strain bni1, active compounds read low 1.01 | locus YNL298W, strain CLA4, active compounds read low 1 | locus YNL307C, strain MCK1, active compounds read low 0.996 | locus YNL322C, strain KRE1 (second series), active compounds read low 0.964 | locus YNR049C, strain mso1, active compounds read low 0.986 | locus YNR052C, strain pop2, active compounds read low 0.996 | locus YOL006C, strain TOP1, active compounds read low 1.22 | locus YOL012C, strain htz1 1.19 | locus YOL147C, strain pex11, active compounds read low 1 | locus YOR001W, strain rrp6, active compounds read low 1.01 | locus YOR061W, strain CKA2, active compounds read low 1.04 | locus YOR069W, strain VPS5, active compounds read low 1.01 | locus YOR070C, strain gyp1, active compounds read low 0.993 | locus YOR080W, strain dia2, active compounds read low 0.977 | locus YOR083W, strain WHI5, active compounds read low 1 | locus YOR106W, strain vam3, active compounds read low 1 | locus YOR136W, strain idh2, active compounds read low 1.01 | locus YOR144C, strain elg1, active compounds read low 1 | locus YOR184W, strain ser1, active compounds read low 1.05 | locus YOR231W, strain MKK1, active compounds read low 1 | locus YOR265W, strain rbl2, active compounds read low 0.96 | locus YOR270C, strain vph1, active compounds read low 0.986 | locus YOR290C, strain snf2, active compounds read low 0.921 | locus YOR316C, strain cot1, active compounds read low 0.993 | locus YPL051W, strain arl3, active compounds read low 1.01 | locus YPL078C, strain atp4, active compounds read low 0.988 | locus YPL106C, strain sse1, active compounds read low 0.944 | locus YPL240C, strain hsp82, active compounds read low 0.981 | locus YPL256C, strain CLN2, active compounds read low 0.978 | locus YPR119W, strain clb2, active compounds read low 1 | locus YPR141C, strain kar3, active compounds read low 1.01 | locus YPR163C, strain tif3, active compounds read low 1 | locus YPR167C, strain met16, active compounds read low 1.01 | strain wtn01, active compounds read low 1.02
